Experimental data reported in PubChem BioAssay AID686978 (National Center for Advancing Translational Sciences (NCATS), 2013).
In all, about 420,000 compounds went through this assay and about 64,000 (15%) were called active. Not shown: some 27% with an inconclusive outcome. A selection follows. A number with no mark means an inactive call. The call rests on the fitted dose curve; in most records, active means well fitted inhibition curve with a large enough effect; inconclusive means small, poorly fitted or top-dose-only effect; inactive means flat fitted curve, though single readings scatter.
On the % scale 0 is the no-effect control and ±100 the full control effect; potency means the concentration at half of the fitted maximal effect.

Test: qHTS for Inhibitors of human tyrosyl-DNA phosphodiesterase 1 (TDP1): qHTS in cells in absence of CPT; further: nearly all actives have a fitted effect of over 55% in size
Details: DT40 Tdp1-/- hTDP1 cells, no CPT, ATP luminescence, 48 h; activity change, negative = growth inhibition: at 46.2 µM (top of the series)
Procedure, shortened: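 Readout: luminescence from CellTiter-Glo after 30 min in the dark at RT. Cells: DT40 Tdp1-/- with stable hTDP1, 400/well. Exposure: compounds alone, ≥48 hr, 37 °C.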
In the case of `Cc1nc(SCC(=O)NC2CCCC2)[nH]c(=O)c1C`, the “activity change, negative = growth inhibition” value is reported as -0.993%.
With `COc1ccccc1N1CCN(/N=C\C(Br)=C\c2ccccc2)CC1` the Potency was 7.31 µM (active).
In the case of `Cc1c(Cl)cnc(NC(=O)COC(=O)C2CCCC2)c1Cl`, the “activity change, negative = growth inhibition” value is reported as 14.7%.
In the case of `CCNC(=O)CC1C(=O)N(c2ccc(OC)cc2)C(=O)N1CCOC` (configuration not stated), the “activity change, negative = growth inhibition” value is reported as 2.07%.
In the case of `O=C(Cc1ccccc1)Nc1ccc(NC(=O)c2cccnc2)cc1`, the “activity change, negative = growth inhibition” value is reported as -9.26%.
With `Cc1cc(C(=O)N/N=C/c2ccccc2[N+](=O)[O-])c(C)o1` the “activity change, negative = growth inhibition” value was -20.6%.
In the case of `COc1cccc(CNCCc2c[nH]c3ccccc23)c1OCc1ccccc1F`, the Potency is reported as 20.6 µM (active).
With `O=S(=O)(Cc1nnnn1-c1ccccc1)c1ccccc1` the “activity change, negative = growth inhibition” value was 30.9%.
In the case of `COc1cccc(S(=O)(=O)NCc2ccc(C(=O)NCc3ccccn3)cc2)c1`, the Potency is reported as 0.92 µM (active).
For `O=C(O)CC1S/C(=N\N=C/c2ccccc2O)N(c2ccc(O)cc2)C1=O` (configuration not stated), the “activity change, negative = growth inhibition” value was -0.385%.
With `O=C(NCc1ccc2c(c1)OCO2)c1sccc1Br` the “activity change, negative = growth inhibition” value was -12.3%.
In the case of `CCOC(=O)C1CCN(S(=O)(=O)c2c(C)noc2C)CC1`, the “activity change, negative = growth inhibition” value is reported as 21.5%.
With `COc1ccc2oc(=O)cc(CN3CCOCC3)c2c1` the “activity change, negative = growth inhibition” value was 11.8%.
For `Cc1ccc(S(=O)(=O)N(Cc2cc3ccccc3[nH]c2=O)CC2CCCO2)cc1` (configuration not stated), the “activity change, negative = growth inhibition” value was -12.1%.
In the case of `Cc1noc(C)c1C(=O)NCCc1ccc(S(N)(=O)=O)cc1`, the “activity change, negative = growth inhibition” value is reported as 7.32%.
With `COc1cc(C(=O)N(Cc2ccc(N(C)C)cc2)C2CCS(=O)(=O)C2)cc(OC)c1OC` (configuration not stated) the “activity change, negative = growth inhibition” value was -20.2%.
In the case of `COCC(=O)N1CCCC(C(=O)c2ccc(C(F)(F)F)cc2)C1` (configuration not stated), the “activity change, negative = growth inhibition” value is reported as 4.79%.
In the case of `CN(C)C(=O)c1nc2ccc(Cl)cn2c1CN1CCN(c2ncccn2)CC1`, the “activity change, negative = growth inhibition” value is reported as -20.4%.
With `Cc1cc(NC(=O)COC(=O)COc2ccc(Cl)cc2C)c([N+](=O)[O-])cc1C` the “activity change, negative = growth inhibition” value was -40.4%.
For `CCOC(=O)c1ccc(S(=O)(=O)N(CCO)Cc2cc3cc(OC)c(OC)cc3[nH]c2=O)cc1`, the “activity change, negative = growth inhibition” value was -29.3%.
For `CC(C)NC(=O)c1ccccc1S(=O)c1ccccc1C#N` (configuration not stated), the “activity change, negative = growth inhibition” value was -23.9%.
For `O=C(NCc1ccncc1)C(=O)NCC1OCCN1S(=O)(=O)c1ccc(Br)cc1` (configuration not stated), the “activity change, negative = growth inhibition” value was -29.5%.
With `CCCN(CCC)S(=O)(=O)c1ccc(C(=O)Nc2sc3c(c2C(=O)OC)CCN(CC)C3)cc1` the Potency was 20.6 µM (active).
For `CC(=O)Nc1ccc(NC(=O)COc2ccc(-c3ccccc3)cc2)cc1`, the “activity change, negative = growth inhibition” value was -0.864%.
For `O=C(COC(=O)/C=C/c1ccc2c(c1)OCO2)NC1CCS(=O)(=O)C1` (configuration not stated), the “activity change, negative = growth inhibition” value was 14.5%.
For `CCc1ccc(NC(=O)CCNS(=O)(=O)c2cccs2)cc1`, the “activity change, negative = growth inhibition” value was -2.67%.
For `Fc1cccc(-n2ncc3c2ncn2nc(-c4ccccc4Cl)nc32)c1`, the “activity change, negative = growth inhibition” value was -15.3%.
With `C=CCN1CN(S(=O)(=O)c2ccc(OC)cc2)c2nc3ccccc3nc21` the “activity change, negative = growth inhibition” value was 11.2%.
For `CCOc1ccc(S(=O)(=O)N(CC(=O)NCCSCc2ccc(C)cc2)c2ccccc2)cc1`, the “activity change, negative = growth inhibition” value was -14.4%.
With `Cc1cc(/C=C2/C(=N)N3C(=NC2=O)SN=C3S(C)(=O)=O)c(C)n1-c1ccccc1` the “activity change, negative = growth inhibition” value was -18.8%.
For `O=C(CN1CCc2ccccc21)NC(c1ccccc1)c1ccccc1`, the “activity change, negative = growth inhibition” value was -15.6%.
With `CC(C)NS(=O)(=O)c1ccc(OCC(=O)Nc2ccc3c(c2)OCCO3)cc1` the “activity change, negative = growth inhibition” value was -0.099%.
For `S=C(NCC1CCCO1)N1CCN(c2ccc(Cl)c(Cl)c2)CC1` (configuration not stated), the Potency was 20.6 µM (active).
In the case of `CCCC(=O)Nc1nnc(-c2ccccc2)o1`, the “activity change, negative = growth inhibition” value is reported as -12.9%.
In the case of `O=C(NCc1ccncc1)NC12CC3CC(CC(C3)C1)C2`, the “activity change, negative = growth inhibition” value is reported as -16.2%.
For `CC1CCCC(NC(=O)COC(=O)c2ccccc2C(=O)N(C)C2CCCCC2)C1C` (configuration not stated), the Potency was 14.6 µM (active).
With `COc1ccc(NC(=O)CCNC(=O)Cn2cnc3sc4c(c3c2=O)CCCC4)cc1OC` the “activity change, negative = growth inhibition” value was -4.24%.
For `CC(C)CC(=O)NCC(c1ccc2c(c1)OCO2)N1CCN(c2ccc(F)cc2)CC1` (configuration not stated), the Potency was 25.9 µM (active).
With `O=C(c1ccc2c(c1)C(=O)N(Cc1ccncc1)C2=O)N1CCN(S(=O)(=O)c2ccc(OC(F)(F)F)cc2)CC1` the “activity change, negative = growth inhibition” value was -20%.
With `CC1CC(C)CN(S(=O)(=O)c2ccc(C(=O)NN3CCOCC3)cc2)C1` (configuration not stated) the “activity change, negative = growth inhibition” value was 1.46%.
In the case of `CN1CCN(C(=O)Cn2c(C(F)(F)F)nc3ccccc32)CC1`, the “activity change, negative = growth inhibition” value is reported as -1.67%.
For `CN(C)c1ccc(/C=N/Nc2cc(N3CCOCC3)nc(N3CCOCC3)n2)cc1`, the “activity change, negative = growth inhibition” value was -4.47%.
With `COC(=O)c1c(C)[nH]c(C(=O)NCCc2ccc(S(N)(=O)=O)cc2)c1C` the “activity change, negative = growth inhibition” value was 2.2%.
With `CCC1CN(CCNC(=O)c2ccsc2)Cc2cc(OC)ccc2O1` (configuration not stated) the “activity change, negative = growth inhibition” value was -14.3%.
For `COc1ccc(Cl)cc1C(=O)NCC#N`, the “activity change, negative = growth inhibition” value was -11.5%.
For `CC1CCCN(C(=O)CN2C(=O)c3ccccc3S2(=O)=O)C1` (configuration not stated), the “activity change, negative = growth inhibition” value was -10.2%.
With `O=C(c1csnn1)N1CCC[C@@]2(CCN(Cc3nccs3)C2)C1` the “activity change, negative = growth inhibition” value was 4.1%.
In the case of `O=C(CCNC(=O)c1ccc([N+](=O)[O-])cc1)Nc1ccccc1N1CCOCC1`, the “activity change, negative = growth inhibition” value is reported as 7.42%.
For `CC(=O)N1CCCc2cc(S(=O)(=O)Nc3ccc(Cl)cc3F)ccc21`, the Potency was 23.1 µM (active).
In the case of `COC(CNC(=O)Cn1ncc2ccsc2c1=O)OC`, the “activity change, negative = growth inhibition” value is reported as -4.15%.
In the case of `Cc1cccc(N2CCN(C(=O)c3cnc(N4CCCC4)nc3C)CC2)c1C`, the Potency is reported as 20.6 µM (active).
For `Cc1ccc(C)c(NC(=S)NNC(=O)c2csc(C)c2)c1`, the Potency was 18.4 µM (active).
With `C[n+]1ccc(/C=C/c2c[nH]c3ccccc23)cc1` the Potency was 0.651 µM (active).
With `Cc1ccc2nc(NCCCNC(=O)c3cnccn3)c(C#N)cc2c1` the “activity change, negative = growth inhibition” value was -1.12%.
For `CCCCn1nnnc1NCc1cc(OC)c(OC)c(OC)c1`, the “activity change, negative = growth inhibition” value was -16%.
With `CCSC(C)CC1C/C(=N/O)c2c(C)noc2C1` (configuration not stated) the “activity change, negative = growth inhibition” value was -5.32%.
For `Cc1ccc(CN2CCCn3nc(C(=O)NCc4ccccc4Cl)cc3C2=O)cc1`, the Potency was 25.9 µM (active).
